Consider eight compounds from PubChem BioAssay (NCI).

Compounds without any hit were thinned out: in the full panel of roughly 83,000, 20% have a hit.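 96-well plates, one dose, 48 hours. Percent growth reported; active if below 10.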 A number with no mark means an inactive call. Activity calls are given as the source filed them.

Test systems include DU-145 prostate; K-562 leukemia; MALME-3M melanoma; MDA-MB-231 breast; RXF 393 renal; SF-268 CNS; SF-295 CNS; SF-539 CNS; UACC-257 melanoma; M14 melanoma; HCT-15 colon; HT29 colon; SNB-75 CNS; U251 CNS; PC-3 prostate; SK-MEL-5 melanoma; UACC-62 melanoma; LOX IMVI melanoma; SK-MEL-28 melanoma; SNB-19 CNS.
Experiment in all cases: NCI-60 one-dose screen, 48 h (100 = growth as untreated, 0 = no growth, -100 = all killed)
Holding throughout (settings): 10 µM unless noted

With `C#C[C@]1(O)CC[C@H]2[C@@H]3CC=C4c5sc(NCc6ccccc6)nc5CC[C@]4(C)[C@H]3CC[C@@]21C`, the growth in the assay with DU-145 prostate was 71%; in the assay with K-562 leukemia, 1.46% (active); in the assay on MALME-3M melanoma it was 43.6%; in the assay on MDA-MB-231 breast, 48.4%; with RXF 393 renal, -36% (active); with SF-268 CNS it was 47.5%. Besides, the growth in the assay with SF-295 CNS was -57.6% (active); in the assay with SF-539 CNS, -39.9% (active); in the assay on UACC-257 melanoma, -10% (active); with M14 melanoma, 21.4%; with HCT-15 colon, 8.8% (active); with HT29 colon, -7.33% (active). Besides, the growth in the assay with SNB-75 CNS was 23.5%; in the assay on U251 CNS, 23.4%; in the assay with PC-3 prostate, 15.3%; with SK-MEL-5 melanoma, 58.2%; with UACC-62 melanoma, 9.41% (active); in the assay on LOX IMVI melanoma, -5.72% (active). Further, the growth in the assay on SK-MEL-28 melanoma is 12.7%.
Take `O=C(CSc1nc2ccccc2c(=O)n1-c1ccccc1)Nc1ccc(S(=O)(=O)Nc2nccs2)cc1`: the growth was 84.1% in the assay with DU-145 prostate; 58.2% with K-562 leukemia; 88.5% in the assay with MALME-3M melanoma; 74.1% with MDA-MB-231 breast; 76.5% in the assay on RXF 393 renal; 44.5% in the assay with SF-268 CNS. Besides, the growth is 98.2% in the assay with SF-295 CNS; 69% with SF-539 CNS; 62.8% with UACC-257 melanoma; 78.6% in the assay on M14 melanoma; 66.5% in the assay with HCT-15 colon; 69.5% in the assay on HT29 colon. Also, the growth in the assay with SNB-75 CNS is 57.4%; with U251 CNS it was 2.78% (active); with PC-3 prostate, 91%; in the assay with SK-MEL-5 melanoma it was 66.5%; in the assay with UACC-62 melanoma, 71.4%; in the assay with LOX IMVI melanoma it was 36.5%. Besides, the growth in the assay on SK-MEL-28 melanoma was 76.3%.
For the compound `Cc1ccc2c(n1)C(=O)C(Cl)=C(Nc1cccc(C(=O)OC(C)(C)C)c1)C2=O`, the growth was 94.8% with DU-145 prostate; -18.1% (active) with K-562 leukemia; 127% in the assay on MALME-3M melanoma; 74.4% in the assay on MDA-MB-231 breast; 84.3% in the assay on RXF 393 renal; 93.4% in the assay with SF-268 CNS. Further, the growth in the assay on SF-295 CNS was 104%; in the assay on SF-539 CNS, 105%; in the assay with UACC-257 melanoma, 72.3%; with M14 melanoma it was 96.5%; with HCT-15 colon, 47.1%; in the assay with HT29 colon, 114%. Moreover, the growth with SNB-75 CNS was 95.7%; in the assay with U251 CNS, 88.5%; in the assay on PC-3 prostate it was 72%; in the assay with SK-MEL-5 melanoma, 88.1%; in the assay with UACC-62 melanoma, 90.7%; with LOX IMVI melanoma, 8.98% (active). For the same compound, in the assay on SK-MEL-28 melanoma, the growth was 103%.
On to `CCCCc1nc2c(N)nc3ccccc3c2n1Cc1cccc(CN)c1`, for which the growth in the assay with DU-145 prostate is 60.2%; in the assay on K-562 leukemia, 3.82% (active); in the assay with MALME-3M melanoma it was 22.6%; with MDA-MB-231 breast it was 57.3%; in the assay with RXF 393 renal it was 47.6%; in the assay with SF-268 CNS, 48.7%. Besides, the growth with SF-295 CNS was 55.8%; in the assay on SF-539 CNS, 5.63% (active); with UACC-257 melanoma it was -62.3% (active); with M14 melanoma, -89.2% (active); with HCT-15 colon, 55.9%; with HT29 colon, 17.4%. Further, the growth in the assay with SNB-75 CNS is 15.1%; with SNB-19 CNS it was 63.2%; in the assay on U251 CNS, 38.5%; with PC-3 prostate, 53.3%; with SK-MEL-5 melanoma, 55%; in the assay on LOX IMVI melanoma, 18.1%. In addition, the growth with SK-MEL-28 melanoma is 59.4%.
Regarding `Cc1ccc(NC(=O)Nc2nc3ccc([N+](=O)[O-])cc3s2)cc1`, the growth in the assay with DU-145 prostate is 17.9%; in the assay on K-562 leukemia, 10.7%; in the assay with MALME-3M melanoma, -19.2% (active); with MDA-MB-231 breast, 2.83% (active); in the assay with RXF 393 renal, -12.1% (active); in the assay on SF-268 CNS, 10.8%. Further, the growth in the assay on SF-295 CNS was 0.916% (active); in the assay with SF-539 CNS, 14%; in the assay on UACC-257 melanoma, -12.5% (active); in the assay on M14 melanoma it was 7.25% (active); in the assay with HCT-15 colon it was 7.79% (active); in the assay on HT29 colon, 11.7%. In addition, the growth in the assay on SNB-75 CNS was 1.44% (active); in the assay on U251 CNS it was 4.96% (active); in the assay on PC-3 prostate, -1.61% (active); in the assay with SK-MEL-5 melanoma, -55% (active); in the assay on UACC-62 melanoma, 9.49% (active); in the assay with LOX IMVI melanoma it was 11.6%. Further, the growth in the assay with SK-MEL-28 melanoma was 14.8%.
In the case of `CSc1ccc(/C(=N/N=C(N)N)c2ccc(F)cc2)cc1`, the growth is 20.9% with DU-145 prostate; 0.0764% (active) in the assay on K-562 leukemia; 90.4% in the assay on MALME-3M melanoma; 24.2% in the assay on MDA-MB-231 breast; -4.77% (active) with RXF 393 renal; 36.3% with SF-268 CNS. For the same compound, the growth with SF-295 CNS was 11.8%; in the assay with SF-539 CNS it was 10.4%; in the assay on UACC-257 melanoma, 66.1%; in the assay on M14 melanoma, 3.79% (active); with HCT-15 colon it was 6.59% (active); in the assay on HT29 colon, 4.2% (active). Besides, the growth in the assay on SNB-75 CNS is 44.2%; in the assay on U251 CNS, 11.2%; in the assay on PC-3 prostate, 20%; in the assay on SK-MEL-5 melanoma, -11.3% (active); in the assay on UACC-62 melanoma it was 36.2%; in the assay on LOX IMVI melanoma, 5.46% (active). Also, the growth in the assay on SK-MEL-28 melanoma was 60.9%.
As to `O=C1[C@H]2Cc3c([nH]c4ccccc34)[C@H](c3ccc(Cl)cc3)N2C(=O)CN1C1CCN(CC2CCCCC2)CC1`, the growth with DU-145 prostate is 74.6%; in the assay with K-562 leukemia, 6.81% (active); with MALME-3M melanoma it was 45.8%; in the assay with MDA-MB-231 breast, 87%; with RXF 393 renal, 45.8%; in the assay on SF-268 CNS, 60.2%. Moreover, the growth was 97.4% in the assay with SF-295 CNS; 66.2% in the assay with SF-539 CNS; 75.1% with UACC-257 melanoma; -56% (active) in the assay with M14 melanoma; 28.6% in the assay on HCT-15 colon; -21.9% (active) with HT29 colon. Further, the growth in the assay with SNB-75 CNS is 41.4%; in the assay on U251 CNS, 49.2%; in the assay on PC-3 prostate it was 52.9%; in the assay on SK-MEL-5 melanoma it was 37.8%; in the assay on UACC-62 melanoma, 93.4%; in the assay on LOX IMVI melanoma it was -79.5% (active). Besides, in the assay on SK-MEL-28 melanoma, the growth is 83.2%.
Turning to `CCNC(=O)Oc1ccc(/C(=C(/C)c2ccc(Cl)cc2)c2ccc(OCCN3CCCCCC3)cc2)cc1`, the growth in the assay on DU-145 prostate is 58.5%; in the assay on K-562 leukemia it was 5.06% (active); with MALME-3M melanoma, -58.4% (active); in the assay with MDA-MB-231 breast it was 21.3%; in the assay on RXF 393 renal it was -10.3% (active); in the assay with SF-268 CNS, 53.9%. In addition, the growth in the assay on SF-295 CNS is -40.1% (active); in the assay with SF-539 CNS it was -44% (active); with UACC-257 melanoma, -19.9% (active); in the assay on M14 melanoma it was -76.5% (active); in the assay on HCT-15 colon, -31.6% (active); in the assay on HT29 colon, -48.4% (active). The growth was 75.6% with SNB-75 CNS; 27.5% with U251 CNS; 13.4% in the assay on PC-3 prostate; 33.1% with SK-MEL-5 melanoma; 2.74% (active) in the assay on UACC-62 melanoma; -76% (active) with SK-MEL-28 melanoma.
